Assay outcomes from PubChem.
L3MBTL1 block: L3MBTL1 (human) inhibition; AID 485360; 230,000 tested, 0.66% active; Potency, µM (doses to about 57.1 µM), for inactives: top-dose activity, negative = inhibition, most hits filed as inhibitors; Q9Y468; AlphaScreen L3MBTL1–H3K9me1 peptide binding; also: % is scaled to controls: 0 for no effect and ±100 for the full control effect; nearly all actives have a fitted effect of over 60% in size
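Displacement of a biotinylated histone H3(1-15) peptide monomethylated at Lys9 (75 nM) from L3MBTL1 (50 nM) was measured by AlphaScreen after a 30 min room-temperature compound incubation; cefsulodin titration served as intraplate control.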
HP1b chromo inh: inhibitors of HP1-beta chromodomain binding to methylated histone tails; AlphaScreen HP1-beta / biotin-H3K9me3 peptide binding; Potency, µM (series often up to 114 µM), without a hit: at the highest dose activity change, negative = inhibition, actives largely listed as inhibitors; 390,000 tested, 0.56% active; AID 540317; also: nearly all actives have a fitted effect of over 70% in size
Target sequence (P83916 whole entry, looked up): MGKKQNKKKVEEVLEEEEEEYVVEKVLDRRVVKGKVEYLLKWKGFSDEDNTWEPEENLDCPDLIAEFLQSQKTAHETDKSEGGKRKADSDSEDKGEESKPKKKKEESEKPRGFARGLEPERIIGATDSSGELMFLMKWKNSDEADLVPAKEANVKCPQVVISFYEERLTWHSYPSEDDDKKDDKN
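Compound inhibition of the preformed complex between 50 nM HP1-beta and 50 nM biotinylated H3K9me3 peptide was read by AlphaScreen. Buffer was PBS pH 7.4 with 0.01% Tween-20. Incubations ran 30 min at room temperature, with 10 ug/mL donor/acceptor beads.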
JMJD2A Tudor: blocks the human JMJD2A Tudor domain; AlphaScreen JMJD2A-Tudor / H3K4me3 peptide binding; O75164; Potency, µM (titrated, usually from 114 µM), without a hit: top-dose activity change, negative = inhibition, usual class: inhibitors; 390,000 tested, 4.4% active; AID 504339; also: % is scaled to controls: 0 for no effect and ±100 for the full control effect; nearly all actives have a fitted effect of over 50% in size
G9a block: inhibitors of human histone lysine methyltransferase G9a | Q96KQ7 | G9a H3K9 monomethylation, AlphaScreen, 2 h | Potency, µM (top dose mostly 102 µM), inactives show at the top dose activity, negative = inhibition, hits mostly inhibitors | 350,000 tested, 8.8% active; also: % is scaled to controls: 0 for no effect and ±100 for the full control effect; nearly all actives have a fitted effect of over 75% in size
Target sequence (Q96KQ7 913-1193 limits assumed): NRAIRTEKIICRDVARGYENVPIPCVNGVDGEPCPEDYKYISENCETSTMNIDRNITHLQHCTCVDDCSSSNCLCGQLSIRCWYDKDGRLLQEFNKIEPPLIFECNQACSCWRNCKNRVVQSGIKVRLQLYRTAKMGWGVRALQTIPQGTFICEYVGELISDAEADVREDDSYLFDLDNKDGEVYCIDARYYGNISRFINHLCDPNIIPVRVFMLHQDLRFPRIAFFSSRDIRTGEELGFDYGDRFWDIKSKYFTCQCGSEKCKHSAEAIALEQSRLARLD
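Methyltransferase reactions run at room temperature for 2 h (20 nM enzyme, 500 nM biotin-H3K9 peptide, 20 uM SAM) after a 15 min compound preincubation; product detected by AlphaScreen beads and anti-H3K9me1 antibody.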
BAZ2B inh: blocks human BAZ2B. AlphaScreen BAZ2B-H3K14Ac peptide displacement. Potency, µM (doses to about 114 µM), without a hit: top-dose activity change, negative = inhibition, actives largely listed as inhibitors. 360,000 tested, 4.4% active. AID 504333; also: % is scaled to controls: 0 for no effect and ±100 for the full control effect; nearly all actives have a fitted effect of over 60% in size
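BAZ2B 50 nM plus b-H3(5-23)K14Ac 50 nM, PBS pH 7.4/0.01% Tween-20, 30 min RT; compound added (max 110 uM), 30 min RT; streptavidin donor/Ni-chelate acceptor beads 10 ug/mL final, 20 min dark; AlphaScreen read.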
* hit, by the source's call; ? = inconclusive; . = not tested or not shown; [ ] = remark or other dose. This is a sample that favours compounds with a hit; in the whole collection about 11% have one here. Calls follow the shape of the dose curve; as a rule, active = well fitted inhibition curve with a large enough effect; inconclusive = small, poorly fitted or top-dose-only effect; inactive = no such curve, though single readings can be large or run the other way. Potency is read from the fitted curve at half-maximal effect.

SMILES	L3MBTL1 block	HP1b chromo inh	JMJD2A Tudor	G9a block	BAZ2B inh
CCOC(=O)C1=C(N)n2c(s/c(=C\c3ccco3)c2=O)=C(C(=O)OC(C)C)C1c1ccco1 (stereo unspecified)	-3%	-29%	?	28µM*	?
CCOC(=O)c1c(-c2ccccc2)csc1NC(=O)C(C)NCCCN1CCOCC1 (stereo unspecified)	-17%	?	50µM*	11µM*	40µM*
CC(=O)C1=C(C)NC(SCC(=O)c2ccccc2)=C(C#N)C1c1ccco1 (stereo unspecified)	-14%	.	.	?	12%
S=c1[nH]c2ccc(Cl)cc2[nH]1	14%[11.4 µM]	?	45µM*	1.6µM*	7%
O=c1oc2c(CN3CCOCC3)c(O)c(Cl)cc2c2c1CCCC2	33%	16%	-2%	79µM*	11%
CC(OC(=O)/C=C/c1cccs1)C(=O)Nc1ccc(C(N)=O)cc1 (stereo unspecified)	0%	12%	-11%	19%[12.7 µM]	2%
COc1ccc(N2CCN(S(=O)(=O)c3cccc4nsnc34)CC2)cc1	.	-37%	56µM*	-11%[12.7 µM]	?
O=C(O)COc1ccccc1/C=N/NC(=O)CSc1nc2ccccc2s1	.	31%	-6%	71µM*	2%
COc1ccc(S(=O)(=O)c2c(C(=O)c3ccc(C)c(C)c3)cnc3ccc(C)cc23)cc1	.	14%	?	-39%[59 µM]	-26%
Oc1ccc(-c2nc3ncccn3c2Nc2ccc3c(c2)OCO3)cc1	.	-24%	?	?	50µM*
O=C(CSc1nc2ccccc2s1)NNC(=S)Nc1ccccc1	-14%	5%	-14%	3.5µM*	1%
O=C(Nc1ccc2c(c1)OCO2)c1cc2ncc(Br)cn2n1	.	?	?	?	50µM*
CCNc1ncc2nc(-c3ccc(Cl)cc3)c(=O)n(Cc3ccc(F)cc3)c2n1	.	.	.	12%[0.501 µM]	.
COc1cc(OC)cc(C(=O)NCCNC(=O)c2ccco2)c1	0%[11.4 µM]	27%	-8%	-3%[59 µM]	-1%
COc1cccc(C(c2sc3nc(-c4ccco4)nn3c2O)N2CCOCC2)c1 (stereo unspecified)	.	32%	-1%	-30%[59 µM]	-13%
Cn1cccc1CC(=O)N/N=C/C=C/c1ccco1	25µM*	?	?	13µM*	56µM*
CN(CC(=O)Nc1ccc(F)cc1)C(=O)CN1C(=O)c2ccccc2C1=O	2%	12%	-5%	16%[12.7 µM]	6%
N#Cc1c(NC(=O)CCC(=O)O)sc2c1CCCCC2	-10%	?	45µM*	45µM*	?
Cc1ccc(C(=O)Sc2cccccc2=O)cc1	.	?	-29%	10µM*	40µM*
O=C1c2oc3ccc(Cl)cc3c(=O)c2C(c2cccc(Br)c2)N1CCO (stereo unspecified)	1%	33%	-10%	50µM*	-34%
Cc1nc(N/N=C/c2cccc(F)c2)cc(N2CCOCC2)n1	-9%	24%	-18%	-5%	2%
OCCCNCc1ccc(N(c2ccccc2)c2ccccc2)cc1	.	71µM*	40µM*	13µM*	56µM*
COc1ccc(C(=O)C(c2ccccc2)N2CCOCC2)cc1 (stereo unspecified)	46%	41%	-30%	50µM*	?
CNC(=O)N/N=C(\N)c1ccccn1	7%	40%	?	10µM*	?
O=C(Cn1c(-c2cccs2)cc2ccccc21)NCCCN1CCN(c2ccc(F)cc2)CC1	.	31%	?	-3%[59 µM]	10%
SMILES	L3MBTL1 block	HP1b chromo inh	JMJD2A Tudor	G9a block	BAZ2B inh
CC(SC1=NS(=O)(=O)c2ccccc21)C(=O)O (stereo unspecified)	.	?	28µM*	.	.
O=C(CSc1nnc2[nH]c(=O)cc(-c3ccccc3)n12)Nc1ccc(OC(F)(F)F)cc1	.	58%	-28%	?	4%
Cc1cc(NC(=O)CSc2ncnc3sc(C)c(C)c23)no1	-19%	12%	-8%	5%	-7%
CCOc1ccccc1NC(=O)Cn1c(=O)n(CCCCC(=O)NCCCOC)c(=O)c2ccccc21	.	80%	9%	44%[59 µM]	79µM*
COc1cc(/C=C2\SC(=S)N(NC(=O)c3ccncc3)C2=O)ccc1O	-26%	-27%	-9%	45µM*	?
CC1=NOC(=O)/C1=C/c1ccc(O)c(Br)c1	.	2%	-23%	45µM*	56µM*
Cc1ccnc(NC(=S)NC(=O)/C=C/c2ccc(Cl)cc2)c1	-7%	30%	-10%	15%[59 µM]	-2%
O=C(Nc1ccc2nc(SCC(=O)N3CCOCC3)sc2c1)c1ccccc1Cl	.	30%	-10%	1%[59 µM]	-14%
COc1ccccc1/C=N/OCC(=O)NCc1ccc2c(c1)OCO2	4%	14%	-14%	-36%	1%
CC(=NNC(=S)N1CCN(C2CCCCCC2)CC1)c1ccccn1	.	?	18µM*	.	.
NC(=O)NC(CC(=O)N1CCc2ccccc2C1)c1ccc(Cl)cc1 (stereo unspecified)	.	20%	4%	-5%	-2%
CCCC(NC(=S)NCC1CCCO1)C12CC3CC(CC(C3)C1)C2 (stereo unspecified)	.	13%	?	13µM*	-6%
Cc1cccc(NC(=O)c2cc(S(=O)(=O)N(C)c3ccc(F)cc3)ccc2Cl)n1	-14%	27%	-20%	-45%[59 µM]	-12%
COc1ccc2c(c1)C(=O)[C@@H](O)[C@H](c1ccc(OC)c(Br)c1)O2	2%	66%	2%	-3%	89µM*
O=C(c1ccc(Cl)c(S(=O)(=O)N2CCCC2)c1)N1CCN(c2ccccc2)CC1	-3%	?	13µM*	-32%	-21%
O=C1/C(=C\c2ccccn2)SC(=S)N1c1ccc(S(=O)(=O)Nc2nccs2)cc1	.	?	18µM*	.	50µM*
Cc1cc(NS(=O)(=O)c2ccc(NS(=O)(=O)c3ccc(CC(C)C)cc3)cc2)nc(C)n1	-5%[11.4 µM]	49%	-6%	?	?
S=c1[nH]nc(Nc2ccc(Cl)cc2)s1	7%	2%	-35%	.	?
CC1CC=CC2C1C(=O)N(Cc1ccccc1)C2c1ccc(C(F)(F)F)cc1 (stereo unspecified)	.	60%	6%	.	.
CC(C)(N=NC(C)(C)C(=N)N)C(=N)N	.	.	.	-30%[2.33 µM]	.
COC(=O)C1CN(S(=O)(=O)c2ccccc2)CCN1S(=O)(=O)c1ccccc1 (stereo unspecified)	.	15%	-1%	15%	-6%
CCOc1ccc(C(C)=O)cc1N1C(=O)C2C(C1=O)C1C=CC2C12CC2 (stereo unspecified)	0%	29%	-1%	-9%	50µM*
CCN(CC)C(=O)CSc1nnc(-c2ccccc2)n1-c1ccccc1	5%	60%	50µM*	28µM*	5%
COc1ccc(C(=O)C2CCCN(Cc3c(F)ccc(F)c3F)C2)c(OC)c1 (stereo unspecified)	0%	36%	-5%	-4%	5%
Cc1ccnc(NC(=O)CCC(=O)N(CC(=O)NC(C)(C)C)c2ccc3c(c2)OCO3)c1	.	16%	-5%	27%	-11%
COc1cccc(CNC(=O)CCn2c(=O)c3cccn3c3ccc(F)cc32)c1OC	.	35%	-19%	10%[59 µM]	2%
Cc1cccc(OCC(=O)Nc2ccc3oc(=O)ccc3c2)c1C	.	30%	-1%	50µM*	-12%
O=S(=O)(NC1CCCC(NS(=O)(=O)c2c(F)cccc2F)C1)c1ccc2c(c1)OCCO2 (stereo unspecified)	.	.	-10%	.	.
